In the supplement of paper PMC3334620:
Over roughly 33,000 sequences, “E-score (-0.5 to 0.5)” has its median near -0.013; the highest 2% begin near 0.3. This excerpt belongs to a sample that is enriched for the highest values.

These sequences were tested against T1, Msn1 (UniProt P22148) (assay: PBM E-score (8-mer binding enrichment) (E-score (-0.5 to 0.5)); higher = stronger / more preferred TF binding). Settings: protein concentration: 200 nM; construct: GST-full length.
T1 sequence: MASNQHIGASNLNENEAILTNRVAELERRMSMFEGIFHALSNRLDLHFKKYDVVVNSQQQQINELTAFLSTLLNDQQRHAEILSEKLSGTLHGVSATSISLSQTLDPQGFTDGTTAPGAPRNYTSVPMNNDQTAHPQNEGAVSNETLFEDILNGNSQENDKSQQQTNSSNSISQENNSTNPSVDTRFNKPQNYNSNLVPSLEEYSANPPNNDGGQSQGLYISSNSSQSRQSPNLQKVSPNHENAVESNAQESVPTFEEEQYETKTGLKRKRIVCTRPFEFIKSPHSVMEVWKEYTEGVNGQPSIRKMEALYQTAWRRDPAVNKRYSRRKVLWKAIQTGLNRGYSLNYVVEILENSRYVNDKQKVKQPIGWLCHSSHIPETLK
In short: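 Each ungapped eight-base word and its reverse complement, pooled, received an E-score from the Universal PBM Analysis Suite. Underlying scans, normalised with masliner, recorded fluorescent anti-GST bound to GST-tagged yeast transcription factors. These were applied at about 100-200 nM to universal all-10-mer Agilent arrays double-stranded by primer extension.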

Point of comparison: GTGTCTAA, “PBM E-score” value 0.192. Against it:
- TCAGGAAA — lower, 0.0903
- CCAGGACA — higher, 0.469
- ACAGGACG — lower, 0.0345
- TCAGGAGA — lower, -0.0143
- GCAGGACA — higher, 0.47
- GCAGGATA — lower, -0.224
- GCAGGACC — lower, -0.0863
- TCAGGACA — higher, 0.461
- CCAGGACC — lower, -0.105
- CCGAGATC — lower, 0.0634
- AGGTTAAC — lower, -0.0876
- AATCGATG — lower, 0.144
- CAGCAGAC — lower, 0.0732
- AGTCTGTC — lower, 0.0754
- AGCCAGAC — lower, -0.072
- AAGCGCCC — lower, -0.264
- TATTGAGA — higher, 0.208
- CCAGCGGC — lower, -0.0286
- GGTAACTA — lower, 0.18
- ATTGTCGC — higher, 0.344
- ACTGTCGG — lower, -0.0418
- ATTGTCGA — lower, 0.144
- ATTGTCGG — higher, 0.318
- CTTGTCGC — lower, 0.166
- ACTGTCGC — lower, -0.134
- AGGGTTTG — lower, -0.0242
- ACCCGTTA — lower, 0.00896
- GTGGTACA — lower, 0.13
- GCGGTACA — lower, 0.0441
- CTGGTACA — higher, 0.329
- CCGGTACG — lower, -0.262
- CTGGTACC — lower, -0.121
- CCGGTACA — higher, 0.319
- CGGCCCAG — lower, -0.186
- TAAGAAAA — lower, 0.00824
- CTGCGACC — lower, -0.19
- ATGTCCCC — higher, 0.479
- ACGTCCCG — lower, 0.0295
- ATGTCCCA — higher, 0.485
- ATGTCCCG — higher, 0.474
- CTGTCCCA — higher, 0.281
- CTGTCCCC — lower, 0.00412
- AGGTCCCA — lower, -0.081
- GCGTCCCA — lower, 0.0223
- AAGTCCCG — higher, 0.283
- GGGTCCCA — lower, -0.216
- GTGTCCCA — higher, 0.439
- AGGTCCCC — lower, -0.299
- GCCTTTGA — lower, 0.0544
- CGAGGAGA — lower, -0.141
- AGACCCTG — lower, -0.165
- ACCTAACG — lower, -0.203
- ATGATCTG — lower, 0.0873
- GGGAAAAA — lower, 0.185
- GCGGTCAC — lower, -0.172
- AAGTCTAG — lower, -0.107
- ATGTCTAA — higher, 0.403
- AGGTCTAC — lower, -0.0162
- ATGTCTAC — higher, 0.313
- CTGTCTAA — lower, 0.111
- ATGTCTAG — higher, 0.373
- CTGTCTAC — lower, -0.0627
- AGGTCTAG — lower, -0.134
- CTAGTAGC — lower, -0.165
- GAGGGTAC — lower, -0.202
- CTATTTCC — lower, 0.063
- ACAATTGC — lower, 0.191
- AAAATTCG — higher, 0.232
- AAAATTGG — lower, 0.00283
- AAAATTGT — higher, 0.357
- GAAATTCA — lower, 0.103
- AAAATTGC — lower, 0.054
- AAAATTCA — higher, 0.308
- ACAATTGA — higher, 0.257
- ACAATTGT — higher, 0.363
- ATCCATAA — lower, 0.124
- AATTCCTC — lower, -0.0412
- AGCCACTA — lower, -0.0424
- CCCCAGCC — lower, -0.271
- ACCCTGAG — lower, -0.0157
- ACGCGCGC — higher, 0.196
- GCGCGCGA — lower, 0.0948
- GCGCGCGC — higher, 0.333
- CCTGCTAC — lower, 0.017
- AGTTCTCC — lower, -0.205
- ACATTTCG — higher, 0.241
- ACATTTTC — higher, 0.337
- CCATTTTC — lower, 0.136
- ACATTTTA — higher, 0.377
- CCATTTTA — higher, 0.259
- ACATTTCC — higher, 0.329
- GCATTTTA — lower, 0.109
- CCATTTCA — lower, -0.106
- ACATTTCA — higher, 0.363
- AGATTTTC — lower, 0.0741
- ACATTTCT — higher, 0.204
- GCATTTCA — lower, 0.0826
- GTGAGGCA — lower, -0.0279
- ACTGACCT — lower, -0.063
- CCACGTGG — lower, -0.276
- CGATGAGC — lower, -0.17
- CTACCTCC — lower, -0.0369
- ACATTTGG — lower, 0.177
- ACATTAAT — lower, 0.155
- ACATTAAC — higher, 0.254
- ACATTTAA — higher, 0.324
- ACATTTGA — higher, 0.311
- ACATTTTG — higher, 0.34
- ACATTAAG — higher, 0.32
- TCATTTAA — lower, 0.132
- ATATTTTG — lower, 0.176
- GCATTTGA — lower, 0.051
- AGATTTTG — lower, 0.0738
- GCATTTAA — lower, 0.0963
